This is part of a sample that, as a whole, favours compounds with a hit. Of some 79,000 tested, about 15% had one in any assay. Values without a mark were called inactive. Calls of active or inactive are those of the source. Rule as the data show it: active = growth inhibition above about 70%; inactive = the rest.
Columns and labels:
[1] = NCI Yeast Anticancer Drug Screen. Data for the rad50 strain (AID 155);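 also: 0% = growth of vehicle-only cultures of the same strain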; settings: S. cerevisiae rad50 strain growth inhibition, hits give high values
Outline: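 Cells are treated with compound, grown, and their growth is then scored against vehicle-only cultures of the same repair-deficient yeast strain.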

[2] = NCI Yeast Anticancer Drug Screen. Data for the mec2-1 strain (AID 157); settings: S. cerevisiae mec2-1 strain, hits give high values
Outline: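 Readout is yeast growth inhibition, normalised to vehicle-treated controls, in the mec2-1 strain exposed to compound.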

[3] = NCI Yeast Anticancer Drug Screen. Data for the sgs1 mgt1 strain (AID 161);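 also: 0% = growth of cultures given vehicle only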; settings: S. cerevisiae sgs1 mgt1 strain, hits give high values
Outline: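 Yeast cells carrying a defined DNA-repair defect were exposed to test compounds. Growth inhibition was measured relative to vehicle-treated controls.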

[4] = NCI Yeast Anticancer Drug Screen. Data for the cln2 rad14 strain (AID 165);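 also: 0% = growth equal to vehicle treated cultures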; settings: S. cerevisiae cln2 rad14 strain, hits give high values
Outline: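 Relative to vehicle controls, growth inhibition of compound-treated cln2 rad14 yeast was recorded.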

[5] = NCI Yeast Anticancer Drug Screen. Data for the bub3 strain (AID 167); settings: S. cerevisiae bub3 mutant strain, hits give high values
Outline: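 Part of a panel of yeast mutants defective in DNA damage repair or cell cycle regulation. Each strain is grown with compound, and inhibition is calculated relative to solvent-treated cultures.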

[6] = NCI Yeast Anticancer Drug Screen. Data for the mlh1 rad18 strain (AID 175); settings: S. cerevisiae mlh1 rad18 strain growth inhibition, hits give high values
Outline: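 Test agents were incubated with a yeast strain of defined genotype (DNA damage repair defect). Inhibition of growth was derived by comparison with vehicle-exposed cultures.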

[7] = at 5.0 µM (retest, dose inferred, filed as 0.5)
[8] = at 50.0 µM (retest, dose inferred, filed as 5.0)

Row | SMILES | growth inhibition [1, 7] | growth inhibition [1, 8] | growth inhibition ([1]; at 50.0 µM) | growth inhibition [2, 7] | growth inhibition [2, 8] | growth inhibition ([2]; at 50.0 µM) | growth inhibition [3, 7] | growth inhibition [3, 8] | growth inhibition ([3]; at 50.0 µM) | growth inhibition [4, 7] | growth inhibition [4, 8] | growth inhibition ([4]; at 50.0 µM) | growth inhibition [5, 7] | growth inhibition [5, 8] | growth inhibition ([5]; at 50.0 µM) | growth inhibition [6, 7] | growth inhibition [6, 8] | growth inhibition ([6]; at 50.0 µM)
1 | COc1ccc2c(c1)nc1cc(Cl)ccc1[n+]2C | 8% | 97% (active) | 82.2% (active) | 2% | 95% (active) | 52.5% | -5% | 97% (active) | 74.1% (active) | 0% | 97% (active) | 64.4% | 9% | 93% (active) | 86.3% (active) | 5% | 97% (active) | 85.3% (active)
2 | Cc1cc(C)cc([C@H](C)N=Cc2cc(Br)ccc2O)c1 | 11% | 95% (active) | 96% (active) | -14% | 95% (active) | 95.8% (active) | -1% | 87% (active) | 89.9% (active) | -4% | 96% (active) | 86.3% (active) | -10% | 98% (active) | 95.2% (active) | 2% | 96% (active) | 97.5% (active)
3 | CN=C(NC1CCCCC1)c1ccc(NC(=O)c2ccc(C(=O)Nc3ccc(C(=NC)NC4CCCCC4)cc3)cc2)cc1 | 0% | 81% (active) | 69.5% | 2% | 59% | 24% | 6% | 96% (active) | 85.5% (active) | 6% | 65% | 92% (active) | -1% | 74% (active) | 33.7% | -1% | 99% (active) | 94.8% (active)
4 | C(CCCCCN1CCCCC1)CCCCN1CCCCC1 | -14% | -9% | -2.7% | -20% | -8% | 5.4% | 3% | -14% | 7.2% | 3% | 6% | 6.75% | -11% | -18% | -27.2% | -1% | 10% | 6.85%
5 | O=C(O)c1ccc2c(c1)CCCC2 | -154% | -116% | 16.2% | -55% | -53% | 6.3% | -66% | -58% | 9.5% | -60% | -61% | 52% | -75% | -70% | -12.9% | -143% | -101% | 21.4%
